KB-3-1 cytotox: KB-3-1 parental cell cytotoxicity | Potency, µM (titrated, usually from 46.1 µM), most hits filed as cytotoxic | 400,000 compounds, 1.4% hits | KB-3-1 viability, CellTiter-Glo ATP luminescence, 72 h | AID 1347075; note: % is set by controls: 0 for no effect and ±100 for the full control effect; nearly all actives have a fitted effect of over 60% in size
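72 h, 37 °C compound treatment of KB-3-1 parental cells; CellTiter-Glo added, 10 min, luminescence read. Data corrected against DMSO-only plates and normalized before curve fitting.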
SW480 rerep: inducers of DNA re-replication in SW480 colon cancer cells | Potency, µM (series often up to 46.1 µM), without a hit: at the highest dose re-replication activation, actives largely listed as activators | 340,000 compounds, 1.8% hits | SW480 DNA re-replication, Hoechst DNA content imaging, 48 h; note: % of control where 0% means no effect; nearly all actives have a fitted effect of over 55% in size
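Compounds, transferred as 23 nL by pin tool, were incubated with cells for 48 hr; DNA content per nucleus was then quantified by Hoechst staining and fluorescence plate imaging.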
HT1080NT lethal: kills 2HG-producing HT-1080-NT fibrosarcoma cells; HT-1080-NT fibrosarcoma viability, CellTiter-Glo ATP luminescence, 48 h; Potency, µM (titrated, usually from 46.1 µM), inactives show top-dose activity, negative = less viability, hits mostly cytotoxic; 360,000 compounds, 1.6% hits; AID 686970;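 note: NT is the 2HG producing partner of a matched IDH1 knockdown line; 0% = DMSO-treated cells and -100% = media-only wells without cells; nearly all actives have a fitted effect of over 55% in size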
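HT-1080-NT fibrosarcoma cells (2HG-overproducing), 750 cells/well in RPMI with 5% FBS, dosed after 2 h and incubated 48 h at 37C. CellTiter-Glo luminescence normalized to DMSO and no-cell wells; concentration-response curves fitted and classed.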
HT1080 IDH1KD tx: kills HT-1080 cells with IDH1 knockdown. AID 686971. Potency, µM (doses to about 46.1 µM), inactives show at the top dose activity, negative = toxicity, hits mostly cytotoxic. HT-1080 IDH1 knockdown viability, ATP luminescence, 48 h. 360,000 compounds, 2% hits;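 note: 0% = DMSO wells and -100% = cell-free medium wells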
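% activity derives from luminescence (CellTiter-Glo), normalised to DMSO and no-cell wells. HT-1080-IDH1KD cells, 750/well, had 48 h compound exposure at 37 °C.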
MCF10A rereplic: induces DNA re-replication in MCF 10a normal breast cells. 350,000 compounds, 2.9% hits. Potency, µM (highest dose often 46.1 µM), for inactives: at the top dose activity, positive = re-replication, actives largely listed as activators. MCF 10A DNA re-replication, Hoechst nuclear intensity, 48 h; note: % of control where 0% means no effect; nearly all actives have a fitted effect of over 50% in size
KB-V1 MDR tox: kills drug-selected multidrug resistant KB-V1 cells | AID 1347076 | KB-V1 MDR cells viability, CellTiter-Glo, 72 h | 400,000 compounds, 3.4% hits | Potency, µM (series often up to 46.1 µM), hits mostly cytotoxic; note: % is set by controls: 0 for no effect and ±100 for the full control effect; nearly all actives have a fitted effect of over 60% in size
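Potencies derive from concentration-effect curves fitted to normalized luminescence (CellTiter-Glo) of KB-V1 cells treated for 72 h at 37 degrees C in phenol-red-free DMEM containing 10% FBS.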
Numbers without * were called inactive; i = inactive; ? = inconclusive; . = no result shown; [ ] = dose if it differs, or a comment. Hits are enriched below; roughly 7.9% of the tested compounds scored in any of these assays. Calls come from the whole dose curve; as a rule, active = well fitted curve in the direction sought with a large enough effect; inconclusive = small, poorly fitted or top-dose-only effect, or another doubt; inactive = no such curve, though single readings can be large; an effect the other way counts as inactive or inconclusive. Potency is the fitted concentration of half-maximal effect.

SMILES | KB-3-1 cytotox | SW480 rerep | HT1080NT lethal | HT1080 IDH1KD tx | MCF10A rereplic | KB-V1 MDR tox
O=C(O)CC(c1ccc(Cl)cc1)n1cccc1 (stereo not given) | i | 2% | 10% | 11% | 6% | ?
COc1ccccc1NS(=O)(=O)c1cccc(C(=O)N2CC(C)OC(C)C2)c1 (stereo not given) | i | -7% | 9% | 15% | 0% | i
COc1ccc(/C=C/C(=O)Nc2ccc3c(c2)CCC3)cc1OC | i | -82% | -1% | -14% | 24% | 21µM*
COc1ccc(OC)c(CCNC(=O)c2c(C)nn(-c3ccc(F)cc3)c2-n2cccc2)c1 | ? | . | . | . | . | 12µM*
COc1ccc(-c2cc(C(=O)N/N=C/c3cccnc3)c3cc(C)cc(C)c3n2)cc1 | i | ? | ? | ? | 16µM* | ?
O=C(NCc1ccco1)/C(=C\c1ccco1)NC(=O)c1ccccc1Cl | i | 12µM* | -1% | 20% | -11% | i
CC1=Nc2cc(C(=O)NCCCN3CCOCC3)ccc2Sc2c(C)ccc(C)c21 | ? | 16µM* | 16µM* | 21µM* | ? | ?
O=S(=O)(NC(=S)c1ccccc1)c1ccc(Cl)cc1 | i | -22% | 1% | -1% | -26% | i
CN(C)CCCNC(=S)NCC(c1ccc(Cl)cc1Cl)c1c[nH]c2ccccc12 (stereo not given) | i | 0% | 21µM* | 16µM* | ? | i
O=C(O)CN1C2=NCCCN2c2ccccc21 | i | ? | 19% | 19% | -46% | i
O=[N+]([O-])c1ccc(OCc2n[nH]c(=S)n2-c2ccccc2)cc1 | i | -7% | -9% | 0% | ? | ?
Cc1coc(=N)n1CC(=O)c1ccc(Cl)cc1 | i | 2% | 15% | 22% | 0% | i
CCC(=O)OCOc1ccc(/C=C2/CCC(CN(C)C)C2=O)cc1 (stereo not given) | ? | 12µM* | ? | 16µM* | ? | ?
COc1cc(-c2noc(C)c2/C=C/c2cccc([N+](=O)[O-])c2)cc(OC)c1OC | 2.9µM* | ? | 2.3µM* | 3.7µM* | ? | 5.8µM*
O=C(Nc1nc(NC(=O)c2ccco2)n(-c2ccccc2)n1)c1ccccc1 | 16µM* | -4% | 10µM* | 2.5µM* | ? | 4.1µM*
Cn1c(C(=O)N(Cc2ccccc2)Cc2cccs2)cc2sccc21 | i | 14% | -1% | -29% | 16µM* | 15µM*
Cc1cc(C)c2nc(/N=C(\N)NC(=O)Nc3ccccc3)nc(C)c2c1 | i | 9.2µM* | -16% | -16% | 21µM* | ?
COc1ccc(CNC(=O)C(c2ccc(C)cc2)N(Cc2cccs2)C(=O)c2ccc3c(c2)OCCO3)cc1 (stereo not given) | i | ? | ? | 13µM* | ? | 4.6µM*
Cc1nc2scc(C)n2c(=O)c1S(=O)(=O)Nc1ccc(F)cc1 | i | 1% | -14% | -8% | -9% | i
OC(CNc1ccnc2cc(Cl)ccc12)CNC1CCCCC1 (stereo not given) | ? | 23µM* | 21µM* | 21µM* | ? | ?
COc1cc(NS(=O)(=O)c2ccc(Br)cc2)c(OC)cc1NC(=O)c1ccco1 | i | 6% | -2% | 0% | -1% | 8.2µM*
c1ccc(CCNc2c3c(nc4ncnn24)CCC3)cc1 | i | -6% | 2% | -6% | -10% | 12µM*
COc1ccc(C2CC23N=C(c2ccccc2)OC3=O)cc1 (stereo not given) | i | 5% | -1% | -4% | 16µM* | i
Cc1cc(C)cc(OCC(=O)NNC(=S)NC(=O)C2CC2)c1 | ? | ? | -29% | ? | 9% | i
Cc1cc(C)c2nc(SCC(=O)Nc3ccc(S(=O)(=O)N4CCCC4)cc3)c(C)cc2c1 | i | -2% | -1% | -1% | 4% | i
SMILES | KB-3-1 cytotox | SW480 rerep | HT1080NT lethal | HT1080 IDH1KD tx | MCF10A rereplic | KB-V1 MDR tox
Cc1c(Cc2ccccc2)c(=O)oc2c(O)c(O)ccc12 | ? | ? | -1% | -21% | 21µM* | i
O=C(NC(=S)Nc1cc([N+](=O)[O-])ccc1O)c1ccc2c(c1)OCO2 | i | ? | ? | ? | 13µM* | ?
COc1ccc(C(C)=O)cc1COC(=O)c1ccc2c(c1)OCCO2 | i | -14% | -1% | -1% | 7% | i
COc1ccc(OC)c(S(=O)(=O)Nc2ccc(Oc3ccccc3)cc2)c1 | i | -10% | -15% | ? | ? | 21µM*
COc1ccc(C(=O)c2cc(OC)c(OC)c(OC)c2)cc1OC | 5.8µM* | 3.7µM* | ? | 12µM* | 3.7µM* | i
COc1ccc(/C=C/c2nnc(NC(=O)COc3cccc(C)c3)s2)cc1 | i | 10% | ? | ? | ? | i
Cc1cc(S(=O)(=O)NCc2cccnc2)ccc1-n1cnnn1 | i | ? | -3% | 0% | 18µM* | i
COCCCn1c(SCc2ccccc2)nc2cc(OC)c(OC)cc2c1=N | ? | -7% | -29% | -29% | 14% | ?
CC(C)Cn1c([N+](=O)[O-])nc2c1c(=O)[nH]c(=O)n2C | ? | ? | 13µM* | 16µM* | 12µM* | ?
COc1cc(/C=C2\CCC/C(=C\c3ccc(O)c(OC)c3)C2=O)ccc1O | ? | ? | 18µM* | 5.8µM* | 4.1µM* | ?
COc1cccc(CN(Cc2ccco2)C(c2ccc(F)cc2)c2nnnn2C(C)(C)C)c1 (stereo not given) | ? | 4% | -1% | -8% | ? | ?
Cc1cc(NC(=O)CSc2nccn2-c2cccc(F)c2)no1 | i | 1% | 13% | 8% | 0% | 16µM*
COc1cc(Cl)ccc1OCc1cc(C(=O)N2C[C@H]3CC[C@H]2C3)no1 | i | -4% | 6% | 8% | 1% | i
COc1ccc(C2CC(c3ccccc3Cl)=NN2c2ccc(S(N)(=O)=O)cc2)cc1 (stereo not given) | i | 2.3µM* | 18µM* | ? | ? | i
O=C(O)CCCNC(=O)CCn1nnc2ccccc2c1=O | i | -5% | 16% | 10% | -3% | i
Cc1[nH]nc2nc(SCC(=O)NCCC3=CCCCC3)n(-c3ccc(Br)cc3)c(=N)c12 | ? | 21% | 21µM* | ? | -2% | i
O=S(=O)(c1ccc(Cl)cc1)N1CCCC(c2nc(-c3ccc(F)cc3)no2)C1 (stereo not given) | i | 12%[9.22 µM] | 14% | 11% | 6% | i
O=C(Nc1nnc(SCc2ccc(F)cc2)s1)c1ccco1 | i | 2% | -2% | -3% | 0% | i
